In the library only some 3.7% were active in any assay of this set; here they are far more common.
MLL AF4-AF9 inh: inhibitors of human MLL-AF4/AF9 interaction; P42568; AlphaScreen, biotin-AF4 peptide binding to FLAG-AF9; inhibition, % at 10 µM; hit rate 0.47% among 350,000; AID 651704;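 active means every replicate reaching a set inhibition limit, whatever the replicate mean, cut at about 25% in these data; inconclusive means mean inhibition reaches that limit but some replicates miss it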
Target sequence (P42568 whole entry, looked up): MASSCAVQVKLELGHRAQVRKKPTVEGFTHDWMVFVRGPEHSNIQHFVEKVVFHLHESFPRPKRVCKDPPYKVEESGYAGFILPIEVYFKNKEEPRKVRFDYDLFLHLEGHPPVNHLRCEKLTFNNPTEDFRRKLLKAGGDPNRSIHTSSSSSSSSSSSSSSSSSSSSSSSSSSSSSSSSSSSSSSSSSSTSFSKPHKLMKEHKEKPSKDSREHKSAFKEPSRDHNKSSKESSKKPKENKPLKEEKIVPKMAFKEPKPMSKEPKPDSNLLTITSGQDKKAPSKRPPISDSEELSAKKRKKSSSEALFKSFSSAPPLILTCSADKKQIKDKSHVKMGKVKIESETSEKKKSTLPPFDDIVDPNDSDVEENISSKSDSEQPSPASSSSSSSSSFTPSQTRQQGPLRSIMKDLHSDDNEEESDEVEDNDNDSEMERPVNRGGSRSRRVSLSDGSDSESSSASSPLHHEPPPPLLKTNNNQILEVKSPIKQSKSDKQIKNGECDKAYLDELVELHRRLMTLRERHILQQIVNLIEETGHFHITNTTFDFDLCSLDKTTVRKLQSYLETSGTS
Wnt bcat act: activates Wnt/beta-catenin signaling in a reporter cell assay; activator, plate reader; activation, % at 9.35 µM; hit rate 1.2% among 300,000; AID 743398; in the data active means activation above about 30%, passing the limit was not always enough; inconclusive means no clear call, values can overlap the other calls
MITF TRPM1 HTS: MITF TRPM1 promoter activation in melanoma cells; SK-MEL-5 TRPM1-promoter luciferase, 24 h; % of positive control, neutral wells = 0; activation, % at 12.5 µM; hit rate 0.75% among 300,000;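 active means mean activation of at least 80% with every replicate also reaching 80%; inconclusive means mean reaches 80% but some replicate falls short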
Ecoli rRNA inh: selective bacterial rRNA inhibition in E. coli | E. coli WT GFP vs humanized-ribosome RFP mutants, fluorescence, 24 h; active compounds read low; DMSO median 0, no signal -100 | GFP signal change (wild-type ribosome), % (concentration not given with the values) | hit rate 1.6% among 350,000 | AID 720706;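 active means significant combined selectivity score with lowered wild-type GFP, culture density cut under 30%, mutant RFP and density less affected; inactive means any of these conditions unmet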
esBAF inh: blocks esBAF chromatin remodeling in mouse ES cells | reporter increase, % at 12.5 µM | hit rate 2% among 350,000 | Bmi1-luciferase knock-in reporter, 24 h; 100% = twice the neutral-well signal | AID 602393; in the data active means activation above about 40%; inconclusive means no clear call, values can overlap the other calls;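 further: a rise in the Bmi1 reporter signal indicates esBAF inhibition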
Numbers stand for hits; . = inactive; ? = inconclusive; / = no result shown.

SMILES | MLL AF4-AF9 inh | Wnt bcat act | MITF TRPM1 HTS | Ecoli rRNA inh | esBAF inh
CC1CCN(C(=O)COC(=O)c2ccc3c(c2)OCO3)CC1 | . | . | . | . | 48
O=C(c1cc(COc2ccc(F)cc2Cl)on1)N1CCCCCC1 | . | . | 144.3 | . | 94.8
Cc1cc(/C(N)=N/OC(=O)c2cccc(Cl)c2)no1 | . | 38 | / | . | /
CN(C)CCCNC(=O)c1cc(C(=O)c2ccc(F)cc2)c[nH]1 | . | . | . | . | .
COc1ccc(C(CNC(=O)COc2cc(C)ccc2Cl)N2CCCCC2)cc1 (configuration not stated) | . | . | . | . | /
CC1CCCCN1C(=O)COC(=O)c1cc(Cl)c2c(c1)OCO2 (configuration not stated) | . | . | ? | . | 55
Cc1ccc(/C=N/N=C/c2ccc(C)s2)s1 | / | / | . | / | .
COc1cccc(C(=O)NNC(=O)CCc2ccccc2)c1 | . | . | . | -21 | .
CC1(C)CC(=O)C(C2C3=C(CC(C)(C)CC3=O)Oc3ccc4ccccc4c32)C(=O)C1 (configuration not stated) | . | . | . | . | /
C[C@H]1CN([C@@H](C)CO)C(=O)c2cc(C#CC3(O)CCCC3)cnc2O[C@H]1CN(C)Cc1cccnc1 | . | / | / | . | .
COC1=C(Nc2ccc(OC)cc2)C(=O)c2ccccc2C1=O | / | ? | . | / | /
CC(C)C(=O)Nc1cccc(NC(=S)NC(=O)c2ccc3c(c2)OCO3)c1 | . | . | . | . | 62
CCC(=O)Nc1ccc2c(c1)OC[C@@H](C)N(Cc1ccccn1)C[C@@H](C)[C@H](OC)CN(C)C2=O | . | / | / | . | .
C[C@H]1CCCCO[C@@H](CN(C)C(=O)Nc2cccc3ccccc23)[C@@H](C)CN([C@@H](C)CO)C(=O)c2cc(NS(=O)(=O)c3ccc(F)cc3)ccc2O1 | . | / | / | . | .
Cc1cc(C)cc(NC(=O)c2cc(C)n(Cc3cccs3)c2C)c1 | . | . | 103 | . | .
Cc1ccc(OCc2nc(-c3ccc(-n4cccc4)cc3)no2)cc1C | 38 | . | / | . | .
c1ccc(Nc2ccc(NCCc3c[nH]c4ccccc34)cc2)cc1 | / | . | / | -24 | /
O=C(O)c1ccc(COc2ccc(/C=N/NC(=O)c3cccs3)cc2)cc1 | . | . | . | . | .
Cc1cc(C)cc(NC(=O)Nc2cc(S(=O)(=O)N(C)C)ccc2C)c1 | . | . | / | -23 | /
CC1Oc2ccccc2N(CC(=O)N2CCCCC2)C1=O (configuration not stated) | 30.4 | . | . | . | .
CCCc1cc(C(=O)Nc2cccnc2)no1 | . | 41 | / | . | .
Cc1ccc(C(=O)NNC(=O)Cn2nnc3ccccc32)cc1 | . | . | . | -31.1 | .
CC(C)COc1ccc(C(=O)NC(Cc2c[nH]c3ccccc23)C(=O)NN)cc1 (configuration not stated) | . | . | . | -34.7 | .
O=C(CN1C(=O)NC2(CCCCC2)C1=O)Nc1ccc2c(c1)CCC2 | . | . | . | . | /
O=C1c2ccccc2NC(c2cccc(Cl)c2)N1N=C1CCCCCC1 (configuration not stated) | / | ? | 92 | / | 55
SMILES | MLL AF4-AF9 inh | Wnt bcat act | MITF TRPM1 HTS | Ecoli rRNA inh | esBAF inh
COc1cc(/C=C2/CCc3ccccc3C2=O)cc(OC)c1OC | / | / | . | / | .
CC1Oc2ccccc2N(CC(=O)N2CCCc3ccccc32)C1=O (configuration not stated) | . | . | . | . | .
COc1ccc2c3c(n(C)c2c1)[C@@H](CO)N(C(=O)CN1CCOCC1)CC31CN(C(=O)Nc2cccc(F)c2)C1 | . | / | / | . | /
CCOc1ccc(S(=O)(=O)N2CCCC(C(=O)NCc3ccncc3)C2)cc1Cl (configuration not stated) | . | . | . | . | .
O=C(C[C@H]1C[C@@H]2c3cc(NS(=O)(=O)c4ccc(F)cc4)ccc3O[C@@H]2[C@H](CO)O1)NCc1ccccc1 | . | / | / | . | .
O=C(OCc1ccccc1)N1CCC2CC1c1ccc(N3CCOCC3)cc12 (configuration not stated) | . | . | / | . | 47
CCC(=O)N1CCN(c2nc3ccc(Br)cc3s2)CC1 | . | . | . | . | 75
Cc1nnc(NC(=O)C(C)Sc2nnc(-c3ccco3)n2C(C)C)s1 (configuration not stated) | . | . | / | . | .
O=C(Nc1ccc(F)cc1)c1cc(-c2ccccn2)nc2c(Cl)cccc12 | . | . | . | . | .
c1ccc2[nH]c(-c3ccnc4ccccc34)nc2c1 | / | 38 | . | / | .
CCOC(=O)c1c(C)[nH]c(C(C)=NNC(=O)Cn2nc(C)cc2C)c1C | . | . | . | . | .
Cc1ccccc1CN1C(=O)C(C)S/C1=N/N=C/c1ccco1 (configuration not stated) | . | . | / | -23.4 | /
COc1ccc(NC(=O)N2CC[C@@H]3[C@H]2c2cc(-c4cccc(F)c4)ccc2N(C)[C@H]3CO)cc1 | . | / | / | . | .
COc1ccc(-c2ccc3c(c2)[C@@H]2[C@@H](CCN2C(=O)NC2CCCC2)[C@H](CO)N3C)cc1 | 36.2 | / | / | . | /
Cc1cccc(NC(=O)c2cccc(NC(=O)Cc3cccs3)c2)c1 | . | . | . | . | /
CCOc1ccc(/C=C/C(=O)Nc2cccc(C(C)=O)c2)cc1 | / | / | . | / | 59
CN1CCN(S(=O)(=O)c2ccc3ccccc3c2)CC1 | . | . | . | . | .
Cc1ccc(NC(=S)NCc2ccccn2)cc1 | / | / | . | / | /
COc1cc(/C=C/c2nc(-c3ccccc3O)n[nH]2)cc(OC)c1OC | / | / | . | / | /
Cc1cc(=O)oc2cc(NC(=O)c3cc(F)ccc3F)ccc12 | . | 44 | . | . | 53
Cc1ccc([N+](=O)[O-])cc1S(=O)(=O)N1CCCCC1C(=O)O (configuration not stated) | . | . | . | . | /
Cc1noc(C)c1-c1ccc(C(=O)Nc2ccccc2)c2occc12 | . | . | / | . | 57
Cc1ccc(S(=O)(=O)N2CCN(C(=O)COC(=O)c3ccc(Br)o3)CC2)c(C)c1 | ? | . | . | . | .
CO[C@H]1CN(C)C(=O)c2cc(NS(=O)(=O)c3ccccc3F)ccc2OC[C@@H](C)NC[C@@H]1C | . | / | / | . | .
CC1CCC(C(C)C)C(OC(=O)COC(=O)c2cc(O)ccc2N)C1 (configuration not stated) | / | 34 | . | / | /
SMILES | MLL AF4-AF9 inh | Wnt bcat act | MITF TRPM1 HTS | Ecoli rRNA inh | esBAF inh
COc1ccc(C(O)c2nc(-c3ccc(N(C)C)cc3)cs2)cc1 (configuration not stated) | . | . | / | . | ?
CN(C)c1ccnc(Oc2ccc(C(C)(C)C)cc2)c1C#N | / | / | . | / | 52
CCN1C(=C2C(=O)c3ccccc3C2=O)C=Cc2ccccc21 | / | / | / | / | 44.3
CCCc1cc(C(=O)Nc2ccc(C#N)cc2)no1 | . | . | . | . | .
Cc1ccsc1C(=O)NCCc1nnc2ccccn12 | . | . | . | . | 56
Cc1cc(/C=C(/C#N)C(=O)Nc2ccccc2)c(C)n1-c1cccnc1 | / | / | . | . | 44
O=C(N/N=C/C(Br)=C\c1ccccc1)c1cccs1 | . | 126 | / | . | /

Compound activity: PubChem, Broad Institute
